Source: the supplement of paper PMC11732987, “Enantioselective OTUD7B fragment discovery through chemoproteomics screening and high-throughput optimisation” (Communications Chemistry, 2025)

Assays:
Assay in all cases: log2 ratio of Biotin-Ahx-Ub-VS probe labelling (fragment/DMSO); higher = less target engagement (more negative = stronger competition), active = hit call of the paper (q ≤ 0.05, log2 ratio ≤ -1)
Details in all cases: compound concentration: 200 uM; treatment time: 3 h
[1] = target: T1, USP42 (UniProt Q9H9J4)
T1 sequence (whole entry): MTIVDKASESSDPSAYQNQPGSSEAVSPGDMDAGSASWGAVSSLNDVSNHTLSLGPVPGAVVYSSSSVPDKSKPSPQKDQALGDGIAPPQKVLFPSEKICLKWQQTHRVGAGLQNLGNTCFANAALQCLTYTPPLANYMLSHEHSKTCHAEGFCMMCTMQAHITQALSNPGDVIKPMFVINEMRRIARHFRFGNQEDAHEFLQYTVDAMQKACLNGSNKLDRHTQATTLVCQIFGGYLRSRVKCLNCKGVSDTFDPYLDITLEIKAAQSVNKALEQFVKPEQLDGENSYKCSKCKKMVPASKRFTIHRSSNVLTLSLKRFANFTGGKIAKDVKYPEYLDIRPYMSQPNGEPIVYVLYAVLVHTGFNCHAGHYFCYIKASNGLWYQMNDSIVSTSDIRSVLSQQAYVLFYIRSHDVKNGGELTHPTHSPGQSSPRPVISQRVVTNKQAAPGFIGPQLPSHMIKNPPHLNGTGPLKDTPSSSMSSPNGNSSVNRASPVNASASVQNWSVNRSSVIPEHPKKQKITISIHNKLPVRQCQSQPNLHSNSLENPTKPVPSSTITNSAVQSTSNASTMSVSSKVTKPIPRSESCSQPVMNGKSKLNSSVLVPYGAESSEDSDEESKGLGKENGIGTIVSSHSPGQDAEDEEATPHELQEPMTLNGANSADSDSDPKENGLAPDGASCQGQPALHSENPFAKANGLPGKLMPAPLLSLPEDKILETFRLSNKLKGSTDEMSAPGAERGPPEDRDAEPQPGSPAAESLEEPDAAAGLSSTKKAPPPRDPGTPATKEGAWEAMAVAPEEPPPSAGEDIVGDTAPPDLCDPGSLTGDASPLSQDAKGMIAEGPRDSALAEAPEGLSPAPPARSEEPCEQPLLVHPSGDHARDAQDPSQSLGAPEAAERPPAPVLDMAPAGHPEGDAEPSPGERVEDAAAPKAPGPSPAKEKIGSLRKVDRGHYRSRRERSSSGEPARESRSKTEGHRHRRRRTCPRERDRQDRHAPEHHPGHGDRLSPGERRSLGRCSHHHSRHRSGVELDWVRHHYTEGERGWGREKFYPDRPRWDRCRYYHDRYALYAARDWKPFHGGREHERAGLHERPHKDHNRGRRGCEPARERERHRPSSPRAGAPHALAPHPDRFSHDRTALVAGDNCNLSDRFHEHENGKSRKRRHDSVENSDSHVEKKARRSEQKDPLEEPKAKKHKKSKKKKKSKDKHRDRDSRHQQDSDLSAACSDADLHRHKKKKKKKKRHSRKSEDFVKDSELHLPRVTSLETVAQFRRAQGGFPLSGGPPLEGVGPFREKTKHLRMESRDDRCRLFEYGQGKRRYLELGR
Procedure, shortened: (§1)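 HEK293T lysate (495 µg per sample, in Tris/CHAPS/IGEPAL buffer with protease inhibitors) was treated in triplicate with fragment at 200 µM or with DMSO for 3 h. It was then treated with Biotin-Ahx-Ub-VS (0.5 µM final) for 1 h. Labelled DUBs were NeutrAvidin-enriched, digested with LysC and trypsin, and run by diaPASEF LC-MS/MS. Spectronaut label-free quantities were global-median-normalised. Values are average log2 ratios fragment/DMSO by unpaired t-test, using proteins with ≥2 unique peptides.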

[2] = target: USP46 (UniProt P62068)
Procedure, shortened: as §1

[3] = target: T2, USP47 (UniProt Q96K76)
T2 sequence (whole entry): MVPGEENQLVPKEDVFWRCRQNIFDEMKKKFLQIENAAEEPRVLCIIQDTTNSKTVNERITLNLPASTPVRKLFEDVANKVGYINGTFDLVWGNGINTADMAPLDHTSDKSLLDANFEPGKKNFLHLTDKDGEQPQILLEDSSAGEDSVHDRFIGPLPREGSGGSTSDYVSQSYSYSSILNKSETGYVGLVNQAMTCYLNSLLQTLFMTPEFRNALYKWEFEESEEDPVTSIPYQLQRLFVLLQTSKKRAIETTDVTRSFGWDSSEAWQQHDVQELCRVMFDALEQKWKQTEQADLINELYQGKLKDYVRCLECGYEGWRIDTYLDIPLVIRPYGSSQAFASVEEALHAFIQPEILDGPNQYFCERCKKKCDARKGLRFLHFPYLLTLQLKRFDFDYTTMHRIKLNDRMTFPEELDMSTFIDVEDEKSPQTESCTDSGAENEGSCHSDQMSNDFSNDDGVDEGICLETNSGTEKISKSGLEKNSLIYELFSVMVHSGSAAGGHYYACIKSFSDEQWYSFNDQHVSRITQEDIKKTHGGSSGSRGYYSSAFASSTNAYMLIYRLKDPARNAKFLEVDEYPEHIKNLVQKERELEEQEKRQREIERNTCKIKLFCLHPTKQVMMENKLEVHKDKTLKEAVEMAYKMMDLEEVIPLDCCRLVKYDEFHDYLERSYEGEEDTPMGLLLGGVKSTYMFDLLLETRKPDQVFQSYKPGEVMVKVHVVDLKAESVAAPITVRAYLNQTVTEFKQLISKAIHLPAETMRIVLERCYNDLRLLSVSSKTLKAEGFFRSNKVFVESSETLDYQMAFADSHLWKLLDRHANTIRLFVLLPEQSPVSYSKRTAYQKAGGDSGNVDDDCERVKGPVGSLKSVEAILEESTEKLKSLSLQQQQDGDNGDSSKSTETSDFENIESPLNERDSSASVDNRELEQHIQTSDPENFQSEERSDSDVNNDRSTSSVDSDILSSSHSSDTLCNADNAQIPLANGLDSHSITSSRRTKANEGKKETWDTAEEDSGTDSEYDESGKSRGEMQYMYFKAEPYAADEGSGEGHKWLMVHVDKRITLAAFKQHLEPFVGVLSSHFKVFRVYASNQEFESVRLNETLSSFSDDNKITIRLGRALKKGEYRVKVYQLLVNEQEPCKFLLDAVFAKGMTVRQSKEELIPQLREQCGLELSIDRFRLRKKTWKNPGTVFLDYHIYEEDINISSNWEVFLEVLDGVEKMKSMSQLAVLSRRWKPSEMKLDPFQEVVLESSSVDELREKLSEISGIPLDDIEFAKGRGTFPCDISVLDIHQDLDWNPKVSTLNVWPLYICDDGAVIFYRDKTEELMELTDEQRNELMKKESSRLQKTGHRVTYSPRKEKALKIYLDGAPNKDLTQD
Procedure, shortened: as §1

[4] = target: T3, USP48 (UniProt Q86UV5)
T3 sequence (whole entry): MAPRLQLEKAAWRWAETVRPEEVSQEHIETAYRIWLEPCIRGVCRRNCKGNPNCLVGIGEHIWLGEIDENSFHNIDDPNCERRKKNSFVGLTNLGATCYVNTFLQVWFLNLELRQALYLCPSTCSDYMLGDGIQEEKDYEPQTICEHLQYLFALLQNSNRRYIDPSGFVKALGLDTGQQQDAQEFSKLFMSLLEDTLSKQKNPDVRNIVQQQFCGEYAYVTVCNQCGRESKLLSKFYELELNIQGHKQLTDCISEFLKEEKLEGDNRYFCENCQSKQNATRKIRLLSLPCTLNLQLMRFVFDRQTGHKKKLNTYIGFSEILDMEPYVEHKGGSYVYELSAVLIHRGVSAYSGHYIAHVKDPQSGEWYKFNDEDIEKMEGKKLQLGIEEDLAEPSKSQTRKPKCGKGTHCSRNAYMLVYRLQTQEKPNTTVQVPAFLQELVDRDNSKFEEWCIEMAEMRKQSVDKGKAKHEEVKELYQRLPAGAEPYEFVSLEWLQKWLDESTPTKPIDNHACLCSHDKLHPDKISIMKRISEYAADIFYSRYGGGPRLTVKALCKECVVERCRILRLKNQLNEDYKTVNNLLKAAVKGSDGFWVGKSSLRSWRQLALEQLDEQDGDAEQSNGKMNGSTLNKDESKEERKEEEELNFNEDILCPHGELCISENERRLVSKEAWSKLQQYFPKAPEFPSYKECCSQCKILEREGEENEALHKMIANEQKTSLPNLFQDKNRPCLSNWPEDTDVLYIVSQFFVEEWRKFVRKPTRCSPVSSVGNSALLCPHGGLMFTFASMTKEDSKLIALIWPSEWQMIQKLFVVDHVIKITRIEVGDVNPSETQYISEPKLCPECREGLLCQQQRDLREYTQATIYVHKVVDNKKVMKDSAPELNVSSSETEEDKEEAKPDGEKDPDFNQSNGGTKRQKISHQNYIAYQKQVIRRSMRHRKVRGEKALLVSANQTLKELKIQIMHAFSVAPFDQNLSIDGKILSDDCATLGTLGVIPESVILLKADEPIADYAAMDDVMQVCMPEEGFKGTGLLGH
Procedure, shortened: as §1

[5] = target: T4, USP5 (UniProt P45974)
T4 sequence (whole entry): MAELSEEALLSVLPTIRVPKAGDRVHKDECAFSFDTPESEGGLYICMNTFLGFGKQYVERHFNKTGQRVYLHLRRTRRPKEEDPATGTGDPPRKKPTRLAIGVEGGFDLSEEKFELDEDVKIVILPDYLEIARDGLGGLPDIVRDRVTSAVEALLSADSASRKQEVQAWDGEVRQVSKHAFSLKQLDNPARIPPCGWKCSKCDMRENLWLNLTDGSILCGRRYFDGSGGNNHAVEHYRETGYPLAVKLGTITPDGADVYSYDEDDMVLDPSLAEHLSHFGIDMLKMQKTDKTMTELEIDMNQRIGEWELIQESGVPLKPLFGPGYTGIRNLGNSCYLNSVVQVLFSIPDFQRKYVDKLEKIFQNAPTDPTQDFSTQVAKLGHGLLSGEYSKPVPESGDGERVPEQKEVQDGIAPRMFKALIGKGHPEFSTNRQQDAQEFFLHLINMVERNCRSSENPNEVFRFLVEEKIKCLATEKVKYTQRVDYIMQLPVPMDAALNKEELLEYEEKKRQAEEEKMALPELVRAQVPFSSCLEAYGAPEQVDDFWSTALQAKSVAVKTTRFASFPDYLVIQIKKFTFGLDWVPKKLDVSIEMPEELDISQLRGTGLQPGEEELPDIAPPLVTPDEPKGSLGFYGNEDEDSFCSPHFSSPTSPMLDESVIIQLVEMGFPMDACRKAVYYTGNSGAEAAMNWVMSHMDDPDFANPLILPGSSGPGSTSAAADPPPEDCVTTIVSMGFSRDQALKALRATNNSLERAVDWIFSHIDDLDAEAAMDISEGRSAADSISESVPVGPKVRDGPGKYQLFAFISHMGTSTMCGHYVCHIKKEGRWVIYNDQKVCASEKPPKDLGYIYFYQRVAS
Procedure, shortened: as §1

[6] = target: USP54 (UniProt Q70EL1)
Procedure, shortened: as §1

[7] = target: USP7 (UniProt Q93009)
Procedure, shortened: as §1

[8] = target: T5, USP8 (UniProt P40818)
T5 sequence (whole entry): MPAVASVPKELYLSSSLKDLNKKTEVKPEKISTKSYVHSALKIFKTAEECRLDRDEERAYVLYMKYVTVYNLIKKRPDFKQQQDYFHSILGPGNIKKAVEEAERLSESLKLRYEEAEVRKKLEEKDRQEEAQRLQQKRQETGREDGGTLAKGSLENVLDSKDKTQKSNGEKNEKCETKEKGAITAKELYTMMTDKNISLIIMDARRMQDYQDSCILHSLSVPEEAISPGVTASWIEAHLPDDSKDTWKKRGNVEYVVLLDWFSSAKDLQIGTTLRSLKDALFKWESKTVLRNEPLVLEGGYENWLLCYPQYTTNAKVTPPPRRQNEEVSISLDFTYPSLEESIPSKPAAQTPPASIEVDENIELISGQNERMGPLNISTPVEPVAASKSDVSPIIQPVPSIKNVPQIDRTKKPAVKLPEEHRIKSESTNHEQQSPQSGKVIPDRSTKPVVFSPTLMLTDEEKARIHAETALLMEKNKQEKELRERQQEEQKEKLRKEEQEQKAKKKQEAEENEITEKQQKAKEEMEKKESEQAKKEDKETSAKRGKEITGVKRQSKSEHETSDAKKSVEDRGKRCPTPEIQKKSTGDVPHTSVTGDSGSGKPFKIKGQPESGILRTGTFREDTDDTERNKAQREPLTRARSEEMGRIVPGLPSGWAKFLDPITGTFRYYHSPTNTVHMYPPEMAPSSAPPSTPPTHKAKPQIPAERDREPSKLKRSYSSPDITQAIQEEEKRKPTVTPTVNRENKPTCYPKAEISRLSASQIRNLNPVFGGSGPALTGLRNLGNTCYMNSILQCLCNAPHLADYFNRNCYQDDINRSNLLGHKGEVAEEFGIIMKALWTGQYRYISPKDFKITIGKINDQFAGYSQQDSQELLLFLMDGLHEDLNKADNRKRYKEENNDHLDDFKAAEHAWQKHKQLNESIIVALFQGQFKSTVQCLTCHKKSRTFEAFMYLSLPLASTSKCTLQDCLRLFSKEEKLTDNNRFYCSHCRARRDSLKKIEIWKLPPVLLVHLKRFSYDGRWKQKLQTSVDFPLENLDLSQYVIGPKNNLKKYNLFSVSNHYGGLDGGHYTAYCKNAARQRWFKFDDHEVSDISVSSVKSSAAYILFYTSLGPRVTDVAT
Procedure, shortened: as §1

Measured: log2 ratio of Biotin-Ahx-Ub-VS probe labelling

USP46, sequence (P62068 whole entry): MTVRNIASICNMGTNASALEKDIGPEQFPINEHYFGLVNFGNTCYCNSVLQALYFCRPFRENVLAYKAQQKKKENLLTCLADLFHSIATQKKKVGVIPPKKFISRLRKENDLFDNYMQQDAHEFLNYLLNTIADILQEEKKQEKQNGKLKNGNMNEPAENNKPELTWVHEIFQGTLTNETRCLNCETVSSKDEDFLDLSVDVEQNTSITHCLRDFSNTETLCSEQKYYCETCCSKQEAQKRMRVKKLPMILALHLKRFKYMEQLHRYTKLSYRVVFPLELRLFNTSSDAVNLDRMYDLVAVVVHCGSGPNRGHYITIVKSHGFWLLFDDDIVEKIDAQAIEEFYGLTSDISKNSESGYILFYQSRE
USP7, sequence (Q93009 whole entry, looked up): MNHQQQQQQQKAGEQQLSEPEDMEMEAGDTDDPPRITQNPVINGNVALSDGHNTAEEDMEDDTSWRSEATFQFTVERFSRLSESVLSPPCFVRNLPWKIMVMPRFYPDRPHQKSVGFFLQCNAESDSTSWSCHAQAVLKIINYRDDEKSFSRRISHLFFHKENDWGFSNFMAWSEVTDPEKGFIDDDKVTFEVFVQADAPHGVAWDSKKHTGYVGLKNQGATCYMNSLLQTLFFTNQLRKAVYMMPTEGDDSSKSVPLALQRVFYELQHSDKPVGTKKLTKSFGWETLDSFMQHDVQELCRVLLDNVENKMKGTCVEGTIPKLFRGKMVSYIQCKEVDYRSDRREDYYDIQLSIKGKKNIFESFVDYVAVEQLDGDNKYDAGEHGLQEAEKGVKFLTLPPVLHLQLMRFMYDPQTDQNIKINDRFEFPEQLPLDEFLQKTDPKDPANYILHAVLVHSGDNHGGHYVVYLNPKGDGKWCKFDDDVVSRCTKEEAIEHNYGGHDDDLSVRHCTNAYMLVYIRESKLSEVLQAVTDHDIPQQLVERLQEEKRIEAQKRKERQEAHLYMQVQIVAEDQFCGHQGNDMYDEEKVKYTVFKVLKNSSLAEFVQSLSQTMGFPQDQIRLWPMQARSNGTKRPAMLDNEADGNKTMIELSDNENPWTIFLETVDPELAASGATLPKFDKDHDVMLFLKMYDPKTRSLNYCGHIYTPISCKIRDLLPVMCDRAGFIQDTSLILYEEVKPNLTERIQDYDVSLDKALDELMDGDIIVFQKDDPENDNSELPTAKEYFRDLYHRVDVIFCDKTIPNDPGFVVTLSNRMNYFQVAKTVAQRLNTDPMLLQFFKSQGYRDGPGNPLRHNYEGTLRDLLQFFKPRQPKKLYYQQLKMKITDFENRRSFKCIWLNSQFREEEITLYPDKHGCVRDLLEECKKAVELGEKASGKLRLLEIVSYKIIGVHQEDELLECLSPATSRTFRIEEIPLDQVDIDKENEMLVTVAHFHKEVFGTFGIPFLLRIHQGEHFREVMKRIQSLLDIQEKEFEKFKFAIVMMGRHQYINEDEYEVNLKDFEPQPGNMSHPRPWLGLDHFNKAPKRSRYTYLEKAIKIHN
USP54, sequence (Q70EL1 whole entry): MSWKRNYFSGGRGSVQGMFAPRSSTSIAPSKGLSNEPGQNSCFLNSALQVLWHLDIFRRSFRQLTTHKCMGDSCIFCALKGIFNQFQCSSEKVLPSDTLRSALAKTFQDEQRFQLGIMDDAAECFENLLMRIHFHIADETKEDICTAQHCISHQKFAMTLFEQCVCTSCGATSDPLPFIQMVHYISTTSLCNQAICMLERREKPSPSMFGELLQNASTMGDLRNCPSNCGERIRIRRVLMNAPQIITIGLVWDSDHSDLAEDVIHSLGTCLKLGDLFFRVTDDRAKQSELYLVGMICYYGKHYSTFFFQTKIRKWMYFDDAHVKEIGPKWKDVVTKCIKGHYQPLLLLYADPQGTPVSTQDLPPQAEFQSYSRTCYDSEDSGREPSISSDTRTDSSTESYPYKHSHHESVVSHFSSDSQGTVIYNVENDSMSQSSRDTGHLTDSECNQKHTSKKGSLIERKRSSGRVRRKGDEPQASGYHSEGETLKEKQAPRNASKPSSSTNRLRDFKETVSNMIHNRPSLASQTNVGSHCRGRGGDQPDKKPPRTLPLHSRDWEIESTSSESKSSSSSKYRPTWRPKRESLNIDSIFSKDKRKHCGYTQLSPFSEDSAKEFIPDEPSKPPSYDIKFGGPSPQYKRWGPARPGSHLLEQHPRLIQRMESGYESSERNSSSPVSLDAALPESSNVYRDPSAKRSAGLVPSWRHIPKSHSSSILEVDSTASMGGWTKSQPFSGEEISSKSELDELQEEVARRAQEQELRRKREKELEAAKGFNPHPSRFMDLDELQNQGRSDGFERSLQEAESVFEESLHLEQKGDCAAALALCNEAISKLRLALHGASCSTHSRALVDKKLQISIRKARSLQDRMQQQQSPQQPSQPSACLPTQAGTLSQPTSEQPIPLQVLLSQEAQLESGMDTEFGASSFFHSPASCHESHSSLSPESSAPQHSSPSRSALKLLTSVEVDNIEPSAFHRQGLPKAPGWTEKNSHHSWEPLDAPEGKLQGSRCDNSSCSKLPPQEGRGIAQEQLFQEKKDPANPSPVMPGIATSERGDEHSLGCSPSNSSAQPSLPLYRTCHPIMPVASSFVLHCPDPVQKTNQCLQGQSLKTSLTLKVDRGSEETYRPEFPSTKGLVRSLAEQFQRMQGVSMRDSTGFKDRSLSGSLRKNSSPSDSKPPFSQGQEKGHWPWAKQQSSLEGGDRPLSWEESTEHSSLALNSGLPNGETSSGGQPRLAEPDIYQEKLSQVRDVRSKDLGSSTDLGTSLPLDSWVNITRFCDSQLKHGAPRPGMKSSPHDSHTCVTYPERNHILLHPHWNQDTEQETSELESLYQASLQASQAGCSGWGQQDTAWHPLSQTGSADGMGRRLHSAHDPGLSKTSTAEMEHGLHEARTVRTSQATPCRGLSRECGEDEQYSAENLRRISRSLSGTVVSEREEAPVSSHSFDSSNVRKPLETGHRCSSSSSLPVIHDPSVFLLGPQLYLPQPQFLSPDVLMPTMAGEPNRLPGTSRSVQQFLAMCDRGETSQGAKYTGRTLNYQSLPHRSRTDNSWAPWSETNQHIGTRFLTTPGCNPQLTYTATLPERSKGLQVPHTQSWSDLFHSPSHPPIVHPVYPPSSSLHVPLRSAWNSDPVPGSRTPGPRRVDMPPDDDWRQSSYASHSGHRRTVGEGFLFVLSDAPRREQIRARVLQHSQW

O=C(CCl)NC1CCN(C(=O)C2CCCCC2)CC1
inactive: [1] 0.471 | [2] 0.262 | [3] 0.301 | [4] 0.136 | [5] -0.157 | [6] 0.282 | [7] -0.045 | [8] 0.139
